# From PubChem BioAssay (NCATS)
# Inconclusive results are not listed. Where a call stands in place of a potency, no number is given. Calls of active or inactive are those of the source. Unless noted, calls follow the shape of the dose curve; as a rule, active = well fitted curve in the direction sought with a large enough effect; inconclusive = small, poorly fitted or top-dose-only effect, or another doubt; inactive = no such curve, though single readings can be large; an effect the other way counts as inactive or inconclusive.
# Key:
# [1] = qHTS Assay for Lipid Storage Modulators (AID 1519; calls by dose curve); details: Drosophila S3 cells, BODIPY lipid droplet/cell ratio, laser cytometry, cells loaded with oleic acid; for activity change, negative = inhibition: at 57.5 µM (top of the series)
# Procedure, shortened: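 Cells seeded at 5,000 per well were treated with compounds over a concentration series and loaded with oleic acid (400 uM, as added). Lipid droplet fluorescence (488 nm excitation, 500-530 nm channel) was read by laser-scanning cytometry and normalized to 20 uM Triacsin C.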
# [2] = target: Ubiquitin carboxyl-terminal hydrolase 1 (Homo sapiens) (UniProt O94782); assay: Inhibitors of USP1/UAF1: Pilot qHTS (AID 504865); details: purified USP1/UAF1, Ub-rhodamine cleavage fluorescence; series mostly up to 114 µM; also: nearly all actives have a fitted effect of over 35% in size; also: potency is read from the fitted curve at half-maximal effect;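 as to activity change, negative = inhibition: rhodamine fluorescence freed from ubiquitin-rhodamine substrate followed over time; top concentration of the series differs between compounds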
# Sequence of Ubiquitin carboxyl-terminal hydrolase 1 (Homo sapiens) (O94782 whole entry, looked up): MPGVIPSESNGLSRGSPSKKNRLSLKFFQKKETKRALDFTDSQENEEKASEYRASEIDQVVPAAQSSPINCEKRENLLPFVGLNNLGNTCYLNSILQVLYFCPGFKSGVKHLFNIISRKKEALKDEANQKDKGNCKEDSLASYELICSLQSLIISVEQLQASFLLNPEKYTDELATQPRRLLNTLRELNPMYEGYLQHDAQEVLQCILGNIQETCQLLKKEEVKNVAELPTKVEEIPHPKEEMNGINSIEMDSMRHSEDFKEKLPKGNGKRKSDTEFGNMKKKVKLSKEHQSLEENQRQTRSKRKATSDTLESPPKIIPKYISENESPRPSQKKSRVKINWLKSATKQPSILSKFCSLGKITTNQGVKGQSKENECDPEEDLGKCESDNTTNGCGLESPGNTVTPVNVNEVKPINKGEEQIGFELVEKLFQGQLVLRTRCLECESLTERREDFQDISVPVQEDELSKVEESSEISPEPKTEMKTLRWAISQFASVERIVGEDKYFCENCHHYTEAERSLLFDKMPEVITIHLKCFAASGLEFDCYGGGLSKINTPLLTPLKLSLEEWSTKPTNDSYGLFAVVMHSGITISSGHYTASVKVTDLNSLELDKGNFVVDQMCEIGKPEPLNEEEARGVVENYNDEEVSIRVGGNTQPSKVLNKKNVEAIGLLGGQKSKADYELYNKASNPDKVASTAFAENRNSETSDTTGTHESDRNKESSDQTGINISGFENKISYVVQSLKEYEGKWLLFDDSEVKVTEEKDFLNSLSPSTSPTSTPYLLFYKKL
# Procedure, shortened: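 Deubiquitinase activity followed as kinetic rhodamine fluorescence release from 150 nM Ub-Rho. 1 nM USP1/UAF1 with compound, after 15 min room-temperature preincubation, in HEPES pH 7.8 buffer containing TCEP, EDTA, BSA and Tween-20.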
# [3] = S16 Schwann cell viability assay (CellTiter-Glo assay) (AID 624031); details: S16 rat Schwann cells viability, 24 h; series mostly up to 25.7 µM;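 also: cellular ATP luminescence as a viability measure; nearly all actives have a fitted effect of over 70% in size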
# Procedure, shortened: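 Native S16 rat Schwann cells in DMEM/10% FBS without phenol red were incubated overnight, then exposed to compounds for 24 h at 37 °C/5% CO2. Viability was read as ATP luminescence (CellTiter-Glo), normalized to no-cell wells and DMSO (0%).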
# [4] = qHTS profiling for inhibitors of Plasmodium falciparum proliferation (AID 504749); also: potency is read from the fitted curve at half-maximal effect; as to all read-outs here: nearly all actives have a fitted effect of over 60% in size; details: P. falciparum in erythrocytes, SYBR Green DNA, 72 h; for activity, negative = inhibition: at 28.7 µM (top of the series)
# Procedure, shortened: (§1)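 Parasite proliferation within erythrocytes, 72 h exposure. Endpoint: SYBR Green I fluorescence after overnight lysis at room temperature. Controls: 0.29 uM artemisinin, DMSO.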
# [5] = tested on: CP201; assay: as above; details: P. falciparum in erythrocytes, SYBR Green DNA, 72 h; series mostly up to 12.8 µM
# Procedure, shortened: as §1
# [6] = tested on: CP305; assay: as above; details: P. falciparum in erythrocytes, SYBR Green DNA, 72 h; series mostly up to 12.8 µM
# Procedure, shortened: as §1
# [7] = tested on: CP315; assay: as above; details: P. falciparum in erythrocytes, SYBR Green DNA, 72 h; series mostly up to 12.8 µM
# Procedure, shortened: as §1
# [8] = tested on: CP325; assay: as above; details: P. falciparum in erythrocytes, SYBR Green DNA, 72 h; series mostly up to 12.8 µM
# Procedure, shortened: as §1
# [9] = tested on: CP329; assay: as above; details: P. falciparum in erythrocytes, SYBR Green DNA, 72 h; series mostly up to 12.8 µM
# Procedure, shortened: as §1
# [10] = tested on: FAB9; assay: as above; details: P. falciparum in erythrocytes, SYBR Green DNA, 72 h; series mostly up to 12.8 µM
# Procedure, shortened: as §1
# [11] = tested on: JCK; assay: as above; details: P. falciparum in erythrocytes, SYBR Green DNA, 72 h; series mostly up to 12.8 µM
# Procedure, shortened: as §1
# [12] = tested on: PC49; assay: as above; details: P. falciparum in erythrocytes, SYBR Green DNA, 72 h; series mostly up to 12.8 µM
# Procedure, shortened: as §1
# [13] = tested on: CP192; assay: as above; details: P. falciparum in erythrocytes, SYBR Green DNA, 72 h; series mostly up to 12.8 µM
# Procedure, shortened: as §1
# [14] = tested on: CP262; assay: as above; details: P. falciparum in erythrocytes, SYBR Green DNA, 72 h; series mostly up to 12.8 µM
# Procedure, shortened: as §1
# [15] = tested on: CP269; assay: as above; details: P. falciparum in erythrocytes, SYBR Green DNA, 72 h; series mostly up to 12.8 µM
# Procedure, shortened: as §1
# [16] = measured here: cell count channel max response
# [17] = measured here: lipid channel max response
Structure (SMILES),"activity change, negative = inhibition [1]","max response [1, 16]","max response [1, 17]",Potency [2],outcome [3],"activity, negative = inhibition ([4]; parasite line A)",Potency [5],Potency [6],Potency [7],Potency [8],Potency [9],Potency [10],Potency [11],Potency [12],Potency [13],Potency [14],Potency [15],"activity, negative = inhibition ([4]; parasite line B)",Potency ([4]; parasite line B),Potency ([4]; parasite line A)
COC(=O)[C@H]1[C@@H]2C[C@@H]3c4[nH]c5ccccc5c4CCN3C[C@H]2CC[C@H]1O,4.52% (inactive),12.3%,17.8%,inactive,,,,,,,,,,,,,,,,
N[C@@H]1C(O)OC(CO)C(O)C1O (stereo not given in full),5.31% (inactive),7.77%,20.8%,inactive,inactive,3.86% (inactive),inactive,inactive,inactive,inactive,inactive,inactive,inactive,inactive,,,,,,
COC1CC(O[C@H]2/C(C)=C/CC3CC(C[C@]4(CCC(C)C(C5CCCCC5)O4)O3)OC(=O)[C@H]3C=C(C)/C(=N/O)C4OC/C(=C\C=C\[C@@H]2C)[C@@]43O)OC(C)C1O (stereo not given in full),-12.3% (inactive),13.8%,-0.335%,,inactive,,inactive,inactive,inactive,inactive,inactive,,,,inactive,inactive,inactive,,,
CC1C2CCC3C4CC=C5CC(N(C)C)CC[C@@]5(C)C4CC[C@@]32CN1C (stereo not given in full),6.04% (inactive),14%,22.7%,inactive,inactive,2.63% (inactive),inactive,inactive,inactive,inactive,inactive,inactive,inactive,inactive,inactive,inactive,inactive,0.451% (inactive),,
CC1=CC(=O)[C@@H]2C[C@H]1C2(C)C,4.82% (inactive),-1.97%,-0.655%,inactive,,,,,,,,,,,,,,,,
O=c1[nH]c(=O)n([C@@H]2O[C@H](CO)[C@@H](O)[C@H]2O)cc1Br,-8.5% (inactive),-11.6%,-16.6%,inactive,,,,,,,,,,,,,,,,
CC(=O)O[C@@]1(C(C)=O)CCC2C3CC(C)C4=CC(=O)CC[C@@]4(C)C3CC[C@]21C (stereo not given in full),-11.6% (inactive),4.77%,-5.62%,,,,inactive,inactive,inactive,inactive,inactive,inactive,inactive,inactive,inactive,inactive,inactive,,12.6 µM (active),
C[C@H](CCC(=O)O)[C@H]1CC[C@H]2[C@H]3C(C[C@H](O)[C@]12C)[C@@]1(C)CC[C@@H](O)C[C@H]1C[C@H]3O (stereo not given in full),9.53% (inactive),17.9%,25.2%,inactive,,,,,,,,,,,,,,,,
CC[C@H](CC[C@@H](C)C1CC[C@H]2[C@@H]3CC=C4C[C@@H](O)CC[C@]4(C)[C@H]3CC[C@]12C)C(C)C (stereo not given in full),-0.0175% (inactive),43.5%,42.8%,inactive,,,,,,,,,,,,,,,,
C=Cc1c(C)/c2[n-]/c1=C\c1[n-]c(c(CC)c1C)/C=c1\[n-]c3c(c1C)C(=O)C(C(=O)[O-])C=3c1[n-]c(c(C)c1CCC(=O)[O-])\C=2.[Cu].[Na+].[Na+] (stereo not given),23.5% (inactive),-5.82%,20.1%,20 µM (active),inactive,-17.5% (inactive),inactive,inactive,,inactive,inactive,inactive,inactive,inactive,,inactive,inactive,,,
COc1ccc2cc1Oc1ccc(cc1)CC1c3c(cc4c(c3Oc3cc5c(cc3OC)CCN(C)C5C2)OCO4)CCN1C (stereo not given),10.7% (inactive),5.9%,21%,,,,,9.53 µM (active),,12 µM (active),,,,,,8.49 µM (active),13.5 µM (active),,10 µM (active),8.91 µM (active)
Cc1cc(=O)oc2cc(O[C@@H]3O[C@H](C(=O)O)[C@@H](O)[C@H](O)[C@H]3O)ccc12,7.88% (inactive),8.78%,16.3%,inactive,,,,,,,,,,,,,,,,
O=C(O)C1=C[C@@H](O)[C@@H](O)[C@H](O)C1,5.96% (inactive),13.7%,21.4%,inactive,,,,,,,,,,,,,,,,
OCC1OC(n2cnc3c(=S)nc[nH]c32)C(O)C1O (stereo not given),0.292% (inactive),-3.48%,-0.429%,inactive,inactive,-27.9% (inactive),inactive,inactive,inactive,inactive,inactive,inactive,inactive,inactive,inactive,inactive,inactive,,,
COc1ccc(-c2cc(=O)c3c(O)cc(O[C@H]4OC(COC5OC(C)C(O)C(O)[C@H]5O)C(O)C(O)C4O)cc3o2)cc1O (stereo not given in full),5.51% (inactive),6.56%,15.8%,,inactive,15% (inactive),inactive,inactive,inactive,inactive,inactive,inactive,inactive,inactive,inactive,inactive,inactive,23.4% (inactive),,
C[C@@]12C=CC(=O)C=C1CCC1C3CC(O)[C@@](O)(C(=O)CO)[C@]3(C)CC(O)[C@]12F (stereo not given in full),10.8% (inactive),11.4%,25.4%,inactive,inactive,5.41% (inactive),inactive,inactive,inactive,inactive,inactive,inactive,inactive,inactive,inactive,inactive,inactive,,,
NC(CCC(=O)N[C@@H](CS)C(=O)NCC(=O)O)C(=O)O (stereo not given in full),8.76% (inactive),11.9%,24.8%,inactive,,,inactive,,inactive,,,,,,,inactive,15.1 µM (active),,,
OCC1OC(Oc2cccc3cccnc23)C(O)C(O)C1O (stereo not given),-4.73% (inactive),-12.4%,-14.1%,inactive,,,,,,,,,,,,,,,,
CC(C)Oc1ccc2c(=O)cc(-c3ccccc3)oc2c1,14.1% (inactive),14.7%,29.4%,,inactive,-21.9% (inactive),inactive,inactive,inactive,inactive,inactive,inactive,inactive,inactive,inactive,inactive,inactive,,,
